Screening results from PubChem.
This is a sample that favours compounds with a hit; in the whole collection about 0.79% have one here.
AmpC detergent: AmpC beta-lactamase inhibition with detergent present. P00811. AmpC hydrolysis of nitrocefin, absorbance 480 nm, 0.01% Triton. Potency, µM (series often up to 114 µM), without a hit: at the highest dose activity change, negative = inhibition, usual class: inhibitors. 370,000 tested, 0.041% active;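 also: 0% = no-compound wells and -100% = no-enzyme wells; nearly all actives have a fitted effect of over 25% in size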
Target sequence (P00811 whole entry, looked up): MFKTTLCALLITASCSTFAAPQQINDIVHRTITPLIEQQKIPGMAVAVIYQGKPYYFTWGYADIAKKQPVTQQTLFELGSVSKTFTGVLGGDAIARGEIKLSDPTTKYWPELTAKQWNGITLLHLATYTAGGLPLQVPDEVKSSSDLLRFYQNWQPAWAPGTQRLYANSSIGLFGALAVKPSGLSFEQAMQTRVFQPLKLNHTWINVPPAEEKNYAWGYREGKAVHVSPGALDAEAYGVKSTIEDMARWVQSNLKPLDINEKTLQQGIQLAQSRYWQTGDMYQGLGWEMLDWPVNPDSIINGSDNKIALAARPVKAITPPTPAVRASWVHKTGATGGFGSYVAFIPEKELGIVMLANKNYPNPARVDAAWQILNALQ
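20 mM phosphate pH 7.0 + 0.01% (detergent screen) or 0.0001% Triton X-100; 5.3 nM AmpC reagent; cpd preinc 15 min RT; nitrocefin (800 uM stock) to start; A480 q20 s × 4 min; Activity was normalised to no-enzyme and no-compound control wells.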
RE007 growth inh: less growth of the S. pombe RE007 Vpr strain | AID 651644 | S. pombe RE007 Vpr strain, BacTiter-Glo ATP luminescence, 24 h | 360,000 tested, 0.21% active | Potency, µM (top dose mostly 92.2 µM), without a hit: top-dose activity change, negative = less growth, usual class: inhibitors; active = well fitted falling curve with a large enough effect; inconclusive = small, poorly fitted or top-dose-only effect; inactive = no such curve, though single readings can be large or run the other way; also: nearly all actives have a fitted effect of over 50% in size
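Fission yeast strain RE007, carrying one chromosomally integrated HIV-1 vpr copy, was seeded at OD 0.01 in PMG+AL medium with 23 nL pinned compound. After 24 h at 30 °C and 99% humidity, viability was read by BacTiter-Glo luminescence.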
AmpC inh no detg: AmpC beta-lactamase inhibition without detergent; 330,000 tested, 0.52% active; AID 485341; AmpC nitrocefin hydrolysis, absorbance 480 nm, 0.0001% Triton; P00811; Potency, µM (top dose mostly 57.1 µM), for inactives: at the top dose activity change, negative = inhibition, actives largely listed as inhibitors;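 also: plate controls were no compound for no effect and no enzyme for full effect; nearly all actives have a fitted effect of over 20% in size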
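20 mM phosphate pH 7.0 + 0.01% (detergent screen) or 0.0001% Triton X-100; 5.3 nM AmpC reagent; cpd preinc 15 min RT; nitrocefin (800 uM stock) to start; A480 q20 s × 4 min; Activity was normalised to no-enzyme and no-compound control wells.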
AMA1-RON2 inh: AMA1-RON2 (P. falciparum) interaction inhibition. AlphaScreen AMA1-biotinylated RON2 peptide binding. Potency, µM (doses to about 58.2 µM), without a hit: top-dose activity change, negative = inhibition, most hits filed as inhibitors. 360,000 tested, 0.2% active;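 also: 0% = vehicle wells and -100% = peptide control; nearly all actives have a fitted effect of over 45% in size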
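AMA1 (3D7) with his tag at 25 nM final met compounds first, then biotinylated RON2 peptide at 25 nM; detection used donor plus acceptor beads, 10 µg/mL apiece, read by AlphaScreen after 30 min at room temperature.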
* hit, by the source's call; ? = inconclusive; · = not tested or not shown; [ ] = another dose, or the depositor's remark. Unless noted, calls follow the shape of the dose curve; as a rule, active = well fitted curve in the direction sought with a large enough effect; inconclusive = small, poorly fitted or top-dose-only effect, or another doubt; inactive = no such curve, though single readings can be large; an effect the other way counts as inactive or inconclusive. Unless noted, % is scaled to controls: 0 for no effect and ±100 for the full control effect; potency is read from the fitted curve at half-maximal effect.

SMILES | AmpC detergent | RE007 growth inh | AmpC inh no detg | AMA1-RON2 inh
CC1CCc2nn(CC(=O)NCCC3=CCCCC3)cc2C1 (configuration not stated) | ? | -26% | 0.56µM* | 5%
COc1ccc(N2CCN(Cc3cc4c(cc3O)CCC4)CC2)cc1 | 2% | -10% | -3% | 15µM*
CCN(CC)S(=O)(=O)c1cccc(NC(=O)COC(=O)c2n[nH]c(=O)c3ccccc23)c1 | -12% | 5% | 28µM* | 11%
O=C(Nc1ccc(Cl)cn1)c1cccc2c(Br)cccc12 | -9% | -10% | 20µM* | 11%
COc1cccc(-c2nnc3n(Cc4ccccc4Cl)c(=O)c4ccccc4n23)c1O | -2% | · | · | ·
COc1cc(Cl)c(NC(=O)CN(C)S(=O)(=O)c2ccc3[nH]c4c(c3c2)CCCC4)c(OC)c1 | 21% | · | · | ·
O=C(COC(=O)c1ccccc1Nc1ccccc1)c1ccccc1 | -12% | -8% | -39% | 69%
COc1ccc(C)cc1NC(=O)CSc1ccc(-c2ccccn2)nn1 | -8% | -19% | -1% | 20µM*
CC1CCCCC1NC(=O)Cc1ccc(S(=O)(=O)N2CCOCC2)s1 (configuration not stated) | ? | 7% | 35µM* | 9%
Cc1cc(C)nc(SSc2nc(C)cc(C)n2)n1 | 79µM* | 3% | ? | 13%
O=C(COc1ccc(F)cc1)NCCc1nc2ccccc2[nH]1 | -4% | · | · | ·
Cc1ccc(NC(=O)Cn2c(/C=C/c3ccccc3)nc3ccccc32)cc1C | 4% | -5% | 8.9µM* | -2%
COc1ccc(N=Cc2cc(Cc3ccccc3Cl)cc([N+](=O)[O-])c2O)cc1OC | 5% | 11% | -29% | 14%
O=C(N/N=C/c1ccc(Sc2ccccn2)o1)c1cccc([N+](=O)[O-])c1 | ? | -21% | 10µM* | 8%
N#CC1(NC(=O)CN2C(=O)c3ccccc3C2=O)CCCCC1 | 2% | 2% | -8% | -10%
O=C(Nc1ccc(Nc2ccccc2)cc1)c1ccc(Cl)cc1 | · | -15% | · | -15%
CCC(C)NC(=O)CSc1nc2cc3c(cc2c(=O)n1Cc1ccc(C(=O)NCCc2ccc(OC)c(OC)c2)cc1)OCO3 (configuration not stated) | 10% | · | · | ·
COCCNC(=S)Nc1ccc2nc(N3CCCC3)cc(C)c2c1 | -1% | -27% | 10µM* | 20%
CCN(Cc1ccccc1)C(=O)Cn1cc2c(n1)CCCC2 | -15% | 1% | 4.5µM* | -3%
O=C(c1ccc(O)c(Br)c1)c1cc(Br)ccc1O | · | 63µM* | · | -17%
Cc1onc(-c2c(Cl)cccc2Cl)c1C(=O)NC1C(=O)N2C1SC(C)(C)C2C(=O)O (configuration not stated) | ? | 2% | ? | 24%
Cn1cc(S(=O)(=O)N2CCCCC2)cc1C(=O)NCc1ccc(Cl)cc1 | 4% | · | · | ·
O=C(Nc1nc2ccccc2s1)c1cnccn1 | -9% | -25% | -7% | 63%
COc1cccc(Cn2nnc(C(=O)NCc3ccc4c(c3)OCO4)c2N)c1 | 1% | -20% | 35µM* | 11%
Cc1cccc(N(CC(O)Cn2c3ccccc3c3ccccc32)S(=O)(=O)c2ccc(F)cc2)c1 (configuration not stated) | 16% | · | · | ·
SMILES | AmpC detergent | RE007 growth inh | AmpC inh no detg | AMA1-RON2 inh
Cc1cccc(C(=O)Nc2c(C(=O)NCc3ccc(Cl)cc3)sc3nc(C)cc(C)c23)c1 | -4% | · | · | ·
O=S(=O)(c1ccccc1)c1nc(-c2cccs2)oc1SCc1ccccc1Cl | 8% | · | · | ·
CCCN1CC23C=CC(O2)C(C(=O)O)C3C1=O (configuration not stated) | ? | 0% | 35µM* | 0%
CCCCOc1ccc(C(=O)NCC(=O)NCCOc2ccccc2)cc1 | ? | 5% | 35µM* | -5%
COCC(=O)n1nc(-c2ccc(C)cc2)nc1NCc1ccc(F)cc1 | ? | -13% | -13% | -17%
COc1cc2c(cc1NC(=O)C(C)Oc1ccc(Cl)cc1Cl)oc1ccccc12 (configuration not stated) | 28% | · | · | ·
NS(=O)(=O)c1cccc(NC(=O)CSc2nc3ccc(Cl)cc3[nH]2)c1 | ? | -5% | 18µM* | 6%
CC(C)OCCCn1c(SCc2cccc(Br)c2)nc2c(sc3ccccc32)c1=O | -5% | · | · | ·
Oc1cc2c(cc1CN1CCN(c3ccc(F)cc3)CC1)OCO2 | ? | -26% | -18% | 32µM*
COc1ccc(-n2nc([N+](=O)[O-])c(=NCCC3=CCCCC3)n2O)cc1 | 5% | 6% | 2% | 16µM*
CCn1c(C)nc2cc(C(=O)N/N=C/c3ccc(O)c(O)c3O)ccc21 | 2% | -6% | -1% | 14µM*
COc1cc(OC)c2c(-c3ccccc3)cc(=O)oc2c1C(CC(=O)N1CCOCC1)c1ccc(N(C)C)cc1 (configuration not stated) | 6% | -3% | 169% | ?
c1ccc(N=Nc2ccc3cccccc2-3)cc1 | · | -26% | · | 4.5µM*
CC(OC(=O)c1ccc(NC(=O)CC#N)cc1)C(=O)Nc1ccc(Oc2ccccc2)cc1 (configuration not stated) | 7% | · | 6.3µM* | ·
COC(=O)C(CCSC)Nc1ncnc2onc(-c3ccc(F)cc3)c12 (configuration not stated) | 3% | · | · | ·
Cc1ccc(-n2c(=O)c3c(cnn3C)n(CC(=O)Nc3cc(C)ccc3C)c2=O)cc1 | 8% | · | · | ·
CN1CCN(C(=S)c2ccc(-c3cccc(Cl)c3Cl)o2)CC1 | ? | -16% | 162% | 14µM*
Cc1ccc(C)c(NC(=O)CSc2nnc(-c3ccccc3)o2)c1 | ? | 3% | 40µM* | 6%
O=c1c2c3c(sc2nc2n1CCC2)CCCCC3 | 7% | -33% | 29% | 23%
O=S(=O)(NCCc1csc(-c2ccc(F)cc2)n1)c1ccc(Cl)cc1 | 1% | · | · | ·
O=C(Nc1ccc(S(=O)(=O)N2CCCC2)cc1)c1cccc(OC(F)F)c1 | -18% | 1% | 32µM* | -13%
Cc1ccc(Cn2c3ccccc3c3cnn(CC(=O)N4CCCCCC4)c(=O)c32)cc1 | 17% | · | · | ·
COc1ccc(-c2noc(CSc3nnc(C)n3-c3ccc(OC)cc3)n2)cc1 | 12% | · | · | ·
Cc1cc(OCCn2cc(/C(N)=N/O)c3ccccc32)ccc1Cl | ? | 0% | 16µM* | -7%
Cc1ccc(CN2CCN(/N=C\c3cccc([N+](=O)[O-])c3)CC2)cc1 | -3% | 5% | 12% | 14µM*
OC(COc1ccc2ccccc2c1)CN1CCN(c2ccc(F)cc2)CC1 (configuration not stated) | ? | -4% | 40µM* | 7%
N#CCC(=O)Nc1ccc(C(=O)NCCC(c2ccccc2)c2ccccc2)cc1 | -3% | 16% | 7.9µM* | 5%
O=C(Nc1cccc(S(=O)(=O)N2CCCC2)c1)c1cccc(OC(F)F)c1 | ? | 8% | -37% | 21%
CN(C)S(=O)(=O)c1cccc(NC(=O)c2cc(-c3cccs3)nc3ccccc23)c1 | ? | 18% | -28% | 4%
